Assay results from the supplement of paper PMC12636033.
± gives the standard deviation of the averaged measurements. Whole data set: some 33,000 sequences, median “E-score (rank enrichment, -0.5 to 0.5)” near -0.0068, cut for the highest 2% near 0.24. The list comes from a sample in which the highest values are over-represented; it also holds similar and randomly drawn sequences.

test system: muMax20 (Max(13-93) K31hArg/K57hArg, M65Nle); experiment: PBM 8-mer E-score (E-score (rank enrichment, -0.5 to 0.5)); higher = stronger preferential binding
Protocol: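 Protein binding microarray (universal PBM chip covering all 10-mers in fixed probe flanks) with chemically synthesized human Max(13-93) bHLH-LZ analogs (not full-length Max) bearing noncanonical residues (hArg, Tha, Aib, Nle at 65) and aromatic Cys staples. Read-out per 8-mer (and its reverse complement): E-score (rank-based enrichment, -0.5 to 0.5) and Z-score of median probe intensity.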

Sequence	PBM 8-mer E-score
CTCAGTGC	-0.224 ± 0.0089
GATTAAAC	0.134 ± 0.071
TCGGCCAA	-0.181 ± 0.076
TACACCAA	-0.0765 ± 0.027
AGAATATG	0.227 ± 0.029
AAACAAAC	0.154 ± 0.025
ACTTCCGC	-0.0937 ± 0.045
AAAATGGA	0.298 ± 0.036
ACAAATCA	0.237 ± 0.12
AATAATAA	0.277 ± 0.011
CATATTTC	0.133 ± 0.0054
AGCCGTTG	-0.0362 ± 0.068
ATGAATTG	0.179 ± 0.062
ACCACCCC	-0.0712 ± 0.063
GCGCTACA	-0.0407 ± 0.037
ATAATGAC	0.122 ± 0.01
AATAAAAT	0.0637 ± 0.011
ATACCATA	0.298 ± 0.029
GGGTCGAC	-0.00629 ± 0.1
CCGGCCCG	-0.259 ± 0.054
ATATGCCA	0.242 ± 0.062
ACGGGTAG	-0.226 ± 0.026
ATAATTAA	0.175 ± 0.05
AAAGCTAA	-0.00207 ± 0.033
AAAGTCCG	-0.148 ± 0.0098

Sequence	PBM 8-mer E-score
GTGTTGTA	0.164 ± 0.016
AAATTTCG	0.186 ± 0.12
CCATATTA	0.124 ± 0.062
GCTTGACC	-0.013 ± 0.069
CACATGTA	0.347 ± 0.045
ACTAACAA	0.236 ± 0.048
AATGAATG	0.259 ± 0.058
AGCTCCTG	-0.171 ± 0.17
CCTACAAC	0.13 ± 0.0096
AATACGAG	0.1434 ± 0.0014
GATTTCAA	-0.0671 ± 0.11
ACATCATC	0.166 ± 0.041
TCCCTAGA	-0.0505 ± 0.13
GATATGTA	0.103 ± 0.057
TACGGCAA	0.0936 ± 0.016
ACGTGTAG	0.19 ± 0.087
ATAATCAA	0.0671 ± 0.022
CTGATATA	0.0184 ± 0.051
ATCCAGAT	0.0236 ± 0.27
ACCTATAA	0.0216 ± 0.083
AGTAACAA	0.117 ± 0.048
CAATTTCG	0.0689 ± 0.083
ACATGCGG	0.00547 ± 0.099
CTTTCCTA	-0.0321 ± 0.019
CTTTTCAA	0.144 ± 0.06

Sequence	PBM 8-mer E-score
AGATTCGG	-0.118 ± 0.032
AACGTGAA	0.0196 ± 0.026
GAGTGGAA	-0.00431 ± 0.092
ATCTTGAA	0.0915 ± 0.096
CAAAACGA	0.0111 ± 0.00023
CATATTTA	0.288 ± 0.0037
ACACATGA	0.148 ± 0.068
CCGGACCC	-0.294 ± 0.09
CCCTTATA	0.199 ± 0.086
CTAGAGCC	-0.187 ± 0.036
ACTCCATG	-0.0772 ± 0.0052
TATGTGCA	0.175 ± 0.068
ACGTTCCT	0.0666 ± 0.011
TGTATTAA	0.184 ± 0.096
CCACGTTC	0.114 ± 0.033
ATGCAACG	0.251 ± 0.079
CGTCTGGA	-0.178 ± 0.11
AGCCCCTC	0.0302 ± 0.046
TAATCGTA	0.162 ± 0.0019
AATGCATT	0.348 ± 0.072
AGCCAGCC	-0.293 ± 0.06
ATCAAGCA	0.012 ± 0.021
AATGTTGA	-0.00564 ± 0.1
CCGCGACA	-0.0992 ± 0.1
GATCAACA	0.0109 ± 0.0053

Sequence	PBM 8-mer E-score
CGTCTAGC	-0.0301 ± 0.083
ATAGCGCG	0.0731 ± 0.084
AATGTCTC	0.00715 ± 0.052
ATACCCCG	-0.0795 ± 0.096
ATAAAACA	0.31 ± 0.025
AACGGCAA	0.112 ± 0.025
AAGACACG	0.293 ± 0.005
CAATAATG	0.117 ± 0.023
AAAACCTT	0.103 ± 0.011
ACAATACA	0.191 ± 0.02
CAATTTGA	0.246 ± 0.051
AACGGCCT	0.269 ± 0.11
AACATTGA	0.0179 ± 0.032
CCCACCCA	0.269 ± 0.099
CTTTAGGC	-0.158 ± 0.011
TATAGTAA	0.28 ± 0.024
CGCGTGAA	0.00405 ± 0.02
AAATGTGT	0.175 ± 0.1
ATGACTGG	-0.0322 ± 0.039
AGGTACAA	0.128 ± 0.024
AACCGCAC	0.0872 ± 0.056
ACACGCGC	0.0651 ± 0.19
ACGCCTCG	-0.092 ± 0.092
GAGATTGC	-0.148 ± 0.0026
GTGTTTGA	0.241 ± 0.042

Sequence	PBM 8-mer E-score
ACAAAGCG	0.0741 ± 0.0089
CCTCCACG	-0.0554 ± 0.048
CGAGGGAG	0.0101 ± 0.048
CTATCATA	0.208 ± 0.054
ACATATTG	0.11 ± 0.12
TAATGTAA	0.252 ± 0.024
AGTATAAG	0.237 ± 0.042
AAATTATT	0.2538 ± 0.0012
AATCTGCC	-0.0641 ± 0.019
GTGTAAAA	0.113 ± 0.016
AAACATGT	0.331 ± 0.04
GAACTTTA	-0.157 ± 0.037
AGCATGCA	0.284 ± 0.11
ACGGGAGT	0.0635 ± 0.097
CTGTTTAC	0.106 ± 0.041
GAACCTAC	-0.16 ± 0.037
AGTATACA	0.175 ± 0.1
GATATTAC	0.121 ± 0.015
ATCGCGGG	-0.145 ± 0.056
CATATTAA	0.297 ± 0.012
CAATACCA	0.149 ± 0.042
GGGATGGA	0.0386 ± 0.042
TATTAACA	0.128 ± 0.13
AATGCAAG	0.0709 ± 0.08
TACGTAGA	0.0117 ± 0.044

Sequence	PBM 8-mer E-score
CACGATAA	0.17 ± 0.024
ATAAAAAA	0.189 ± 0.02
AACAATAT	0.207 ± 0.061
CCAAGTGG	-0.15414 ± 2.1e-05
GGGAACGA	-0.0255 ± 0.026
CACATGAA	0.219 ± 0.014
AACGCCAC	-0.111 ± 0.023
CTACCTGC	-0.0986 ± 0.014
ATCATGTA	0.108 ± 0.027
GAGTCACC	-0.0777 ± 0.02
GTATAACA	0.228 ± 0.019
AACTGGGT	-0.078 ± 0.061
AAACGCGT	0.0946 ± 0.058
ACACTTCT	-0.0487 ± 0.018
AAACTATG	-0.057 ± 0.1
GATAAACA	0.136 ± 0.05
ATGCTCGA	0.0908 ± 0.059
AACATACC	0.0171 ± 0.02
AAACTCCA	-0.0494 ± 0.085
ATCACACG	0.157 ± 0.065
CCGTGTCA	-0.0799 ± 0.0084
ACATATAT	0.323 ± 0.054
CCACCAAG	-0.0933 ± 0.014
AAAAGACC	0.0838 ± 0.031
CTTAGTTA	0.0136 ± 0.12

Sequence	PBM 8-mer E-score
ATAACACA	0.186 ± 0.067
ACAACCAC	0.033 ± 0.02
ACGTGGCA	0.256 ± 0.033
GCGCCTCA	-0.0397 ± 0.1
GCTTATTA	0.1783 ± 0.0012
ATTGATCG	0.103 ± 0.027
AGCACATG	0.266 ± 0.049
ACAACGAC	0.0368 ± 0.017
AATCACAT	0.242 ± 0.066
TAGGTTCA	-0.12 ± 0.087
AATATGTC	0.0382 ± 0.013
AAAAAAAC	0.236 ± 0.056
ACGTGGCT	0.249 ± 0.1
AGATGTGG	-0.0064 ± 0.024
GGGAACAA	0.144 ± 0.0098
CACGTGCC	0.419 ± 0.076
ATTTTATA	0.231 ± 0.038
ACCATATG	0.159 ± 0.02
TTGTAAAA	0.24 ± 0.053
ATATTAAG	0.163 ± 0.058
TTATATAA	0.274 ± 0.062
AAAGATGT	0.203 ± 0.0026
